From PubChem BioAssay (NCATS)
“And” between values parts separate entries of the source, which are not always exact repeats. Identical values can stand only once. Results filed as inconclusive are left out. The source made the active and inactive calls. The call rests on the fitted dose curve; in most records, active means well fitted curve in the direction sought with a large enough effect; inconclusive means small, poorly fitted or top-dose-only effect, or another doubt; inactive means no such curve, though single readings can be large; an effect the other way counts as inactive or inconclusive.

Assays:
[1] = qHTS of pediatric cancer cell lines to identify multiple opportunities for drug repurposing: Primary screen for A673 cells (AID 1347092); conditions: A673 Ewing sarcoma viability, CellTiter-Glo ATP luminescence, 48 h; series mostly up to 46 µM; further: nearly all actives have a fitted effect of over 45% in size; further: potency means the concentration at half of the fitted maximal effect
How it was run: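 Titration-based qHTS on A673 cells: MIPE compounds spanned 11 points (0.78 nM to 46 µM final), NPC compounds 8 points (0.59 nM to 46 µM final). Viability after 48 h was measured by ATP luminescence.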

[2] = qHTS of pediatric cancer cell lines to identify multiple opportunities for drug repurposing: Primary screen for SK-N-MC cells (AID 1347093); conditions: SK-N-MC viability, CellTiter-Glo luminescence, 48 h; series mostly up to 46 µM; further: potency means the concentration at half of the fitted maximal effect
How it was run: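 Metabolically active cells were quantified by ATP-dependent luminescence (CellTiter-Glo, 15 min at room temperature) following 48 h treatment. Cells had been plated at 500-1,000 per well and settled for 5 h beforehand.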

[3] = qHTS of pediatric cancer cell lines to identify multiple opportunities for drug repurposing: Primary screen for NB-EBc1 cells (AID 1347095); conditions: NB-EBc1 neuroblastoma viability, CellTiter-Glo luminescence, 48 h; series mostly up to 46 µM; further: potency means the concentration at half of the fitted maximal effect
How it was run: (§1)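 500-1,000 cells/well; 5 h pre-incubation 37 °C/5% CO2; compound pinned; 48 h; CellTiter-Glo, 15 min RT; luminescence. MIPE 11-pt from 0.78 nM, NPC 8-pt from 0.59 nM final. Bortezomib 2.3 µM final as positive control.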

[4] = qHTS of pediatric cancer cell lines to identify multiple opportunities for drug repurposing: Primary screen for U-2 OS cells (AID 1347096); conditions: U-2 OS viability, CellTiter-Glo luminescence, 48 h; series mostly up to 46 µM; further: nearly all actives have a fitted effect of over 50% in size; further: potency means the concentration at half of the fitted maximal effect
How it was run: (§2)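 Cells (500-1,000/well) rested 5 h, then received compounds for 48 h; metabolically active cells were measured by CellTiter-Glo luminescence. Final concentrations spanned up to 46 µM (MIPE, 11-point) or 0.59 nM-46 µM (NPC, 8-point) in primary screens, 11-point in follow-ups.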

[5] = qHTS of pediatric cancer cell lines to identify multiple opportunities for drug repurposing: Primary screen for SK-N-SH cells (AID 1347098); conditions: SK-N-SH viability, CellTiter-Glo luminescence, 48 h; series mostly up to 57 µM; further: nearly all actives have a fitted effect of over 65% in size; further: potency means the concentration at half of the fitted maximal effect
How it was run: as §2

[6] = qHTS of pediatric cancer cell lines to identify multiple opportunities for drug repurposing: Primary screen for NB1643 cells (AID 1347099); conditions: NB1643 neuroblastoma viability, CellTiter-Glo luminescence, 48 h; series mostly up to 46 µM; further: nearly all actives have a fitted effect of over 50% in size; further: potency means the concentration at half of the fitted maximal effect
How it was run: as §1

[7] = qHTS of pediatric cancer cell lines to identify multiple opportunities for drug repurposing: Primary screen for LAN-5 cells (AID 1347100); conditions: LAN-5 neuroblastoma viability, CellTiter-Glo luminescence, 48 h; series mostly up to 46 µM; further: potency means the concentration at half of the fitted maximal effect
How it was run: as §2

[8] = qHTS of pediatric cancer cell lines to identify multiple opportunities for drug repurposing: Primary screen for BT-37 cells (AID 1347094); conditions: BT-37 viability, CellTiter-Glo luminescence, 48 h; series mostly up to 57.3 µM
How it was run: as §1

[9] = qHTS of pediatric cancer cell lines to identify multiple opportunities for drug repurposing: Primary screen for Saos-2 cells (AID 1347097); conditions: Saos-2 viability, CellTiter-Glo ATP luminescence, 48 h; series mostly up to 46 µM; further: nearly all actives have a fitted effect of over 40% in size; further: potency means the concentration at half of the fitted maximal effect
How it was run: as §1

[10] = qHTS of pediatric cancer cell lines to identify multiple opportunities for drug repurposing: Primary screen for BT-12 cells (AID 1347101); conditions: BT-12 viability, CellTiter-Glo luminescence, 48 h; series mostly up to 57.3 µM; further: nearly all actives have a fitted effect of over 25% in size; further: potency means the concentration at half of the fitted maximal effect
How it was run: as §2

Measured: Potency

O=C1c2ccccc2-c2n[nH]c3cccc1c23
active: [1] 1.87 µM | [2] 2.64 µM | [3] 1.05 µM | [5] 5.41 µM | [6] 2.96 µM | [7] 1.66 µM
inactive: [4]

CC(=O)Nc1ccc(O)cc1
not listed: [3] | [10]
inactive: all other assays above

N[C@@H](Cc1cc(I)c(Oc2cc(I)c(O)c(I)c2)c(I)c1)C(=O)O
not listed: [3] | [9] | [10]
inactive: all other assays above

C[C@]12CCC(=O)C=C1CC[C@@H]1[C@H]2[C@@H](O)C[C@@]2(C)[C@H]1CC[C@]2(O)C(=O)CO
active: [1] 18.7 µM
inactive: [2] | [3] | [4] | [9] | [7]

Cc1nc2n(c(=O)c1CCN1CCC(c3noc4cc(F)ccc34)CC1)CCCC2
not listed: [8]
inactive: all other assays above

O=Nc1c(-c2c(O)[nH]c3cc(Br)ccc23)[nH]c2ccccc12
active: [1] 2.35 µM | [2] 2.09 µM | [3] 8.33 µM | [5] 17.1 µM | [6] 9.35 µM | [7] 18.7 µM | [10] 24.3 µM

Nc1nc(N)c(N=O)c(OCC2CCCCC2)n1
active: [1] 7.43 µM | [2] 3.32 µM | [5] 24.1 µM | [6] 18.7 µM

N=C(N=C(N)N)N1CCOCC1
not listed: [2] | [5] | [9]
inactive: all other assays above

Cc1cc(Cl)ccc1OCCCC(=O)NO
active: [1] 2.96 µM | [2] 2.09 µM | [3] 4.69 µM | [5] 19.2 µM | [6] 4.18 µM | [7] 2.64 µM
inactive: [10]

CCOC(=O)C1=C[C@@H](OC(CC)CC)[C@H](NC(C)=O)[C@@H](N)C1
not listed: [2] | [8] | [10]
inactive: all other assays above

NNc1nncc2ccccc12
not listed: [3] | [8]
inactive: all other assays above

CCCS(=O)c1ccc2nc(NC(=O)OC)[nH]c2c1 (stereo unspecified)
inactive: [4] | [6]
active: [1] 29.6 µM | [2] 7.5 µM and 18.7 µM | [9] 13.3 µM | [7] 16.8 µM

OC(CN1CCN(c2cccc(Cl)c2)CC1)C(c1ccccc1)c1ccccc1 (stereo unspecified)
active: [1] 18.7 µM | [2] 10.5 µM | [9] 18.7 µM | [5] 15.2 µM
inactive: [4]

Cc1cccc(C)c1OCC(=O)N[C@@H](Cc1ccccc1)[C@@H](O)C[C@H](Cc1ccccc1)NC(=O)[C@H](C(C)C)N1CCCNC1=O
active: [1] 23.5 µM | [2] 29.6 µM | [6] 20.9 µM
inactive: [4]

O=c1oc2cc(O)ccc2s1
active: [1] 9.35 µM | [2] 23.5 µM
inactive: [3] | [4] | [5] | [7]

O=C(O)c1cc(=O)c2c(OCC(O)COc3cccc4oc(C(=O)O)cc(=O)c34)cccc2o1
not listed: [3] | [8]
inactive: all other assays above

CCC[C@@H]1C[C@@H](C(=O)N[C@@H]([C@H]2O[C@H](SC)[C@H](O)[C@@H](O)[C@H]2O)[C@@H](C)O)N(C)C1
not listed: [3] | [8]
inactive: all other assays above

c1ccc2[nH]c(-c3cscn3)nc2c1
not listed: [2]
inactive: all other assays above

CCCCN(CCCC)CCC(O)c1cc2c(Cl)cc(Cl)cc2c2cc(C(F)(F)F)ccc12 (stereo unspecified)
inactive: [1] | [4] | [5] | [6]
active: [2] 11.9 µM and 33.2 µM

COc1cc2c(N3CCN(C(=O)Nc4ccc(OC(C)C)cc4)CC3)ncnc2cc1OCCCN1CCCCC1
inactive: [3] | [4]
active: [1] 29.6 µM | [2] 23.5 µM | [5] 27.1 µM and 17.2 µM | [7] 18.7 µM | [10] 24.3 µM

CC1(C)C(=O)N(CCN2CCC(C(=O)c3ccc(F)cc3)CC2)c2ccccc21
active: [2] 10.5 µM
inactive: [1] | [4] | [9] | [7]

CCOC(=O)C(C)Oc1cccc2c(=O)n(CC(=O)Nc3ccc4c(c3)OCCO4)ccc12 (stereo unspecified)
inactive: [3] | [4] | [5] | [7]
active: [1] 7.43 µM

CCc1nc(N)nc(N)c1-c1ccc(Cl)cc1
active: [1] 10.6 µM and 14.8 µM | [2] 668 nM and 1.18 µM | [10] 8.71 µM and 10.9 µM
inactive: [9] | [5] | [6]

O=C(NCCO[N+](=O)[O-])c1cccnc1
inactive: [1] | [3] | [4] | [9] | [5] | [7]

C[Se]CCC(N)C(=O)O (stereo unspecified)
active: [2] 54 µM
not listed: [6] | [8] | [9]
inactive: all other assays above

CC(C)c1ccc2oc3nc(N)c(C(=O)O)cc3c(=O)c2c1
not listed: [8] | [9]
inactive: all other assays above

O=C(NC(Cc1cc(=O)[nH]c2ccccc12)C(=O)O)c1ccc(Cl)cc1 (stereo unspecified)
not listed: [2] | [6] | [10]
inactive: all other assays above

Cc1cccc(C#Cc2ccccc2)n1
inactive: [1] | [8] | [4] | [7] | [10]

Cc1c(OCC(F)(F)F)ccnc1CS(=O)c1nc2ccccc2[nH]1 (stereo unspecified)
not listed: [2] | [9]
inactive: all other assays above

CC[C@]1(O)C[C@H]2CN(CCc3c([nH]c4ccccc34)[C@@](C(=O)OC)(c3cc4c(cc3OC)N(C=O)[C@H]3[C@@](O)(C(=O)OC)[C@H](OC(C)=O)[C@]5(CC)C=CCN6CC[C@]43[C@@H]65)C2)C1
active: [1] 4.7 nM and 5.3 nM | [2] 11.8 nM and 6.7 nM | [3] 9.3 nM and 237 nM | [9] 0.0235 µM | [7] 8.3 nM and 59.6 nM | [10] 15.3 nM and 19.5 nM

Cc1cc(O)c2c(c1)C(=O)c1cc(O)cc(O)c1C2=O
not listed: [2] | [3] | [6]
inactive: all other assays above

Cc1cccc(CN2CCN(C(c3ccccc3)c3ccc(Cl)cc3)CC2)c1 (stereo unspecified)
active: [1] 18.7 µM | [2] 11.9 µM and 18.7 µM | [3] 18.7 µM
inactive: [4] | [5] | [7]

Cn1c(NCCN(CCO)CCCc2ccc([N+](=O)[O-])cc2)cc(=O)n(C)c1=O
inactive: [1] | [8] | [4] | [9] | [5] | [10]

Cc1ccc(C(=O)c2cc(O)c(O)c([N+](=O)[O-])c2)cc1
active: [1] 11.8 µM | [2] 23.7 µM and 18.7 µM
inactive: [4] | [5] | [6] | [10]

Cc1nc(Nc2ncc(C(=O)Nc3c(C)cccc3Cl)s2)cc(N2CCN(CCO)CC2)n1
active: [1] 3.72 µM and 3.35 µM | [2] 18.7 µM and 16.8 µM | [4] 18.7 µM and 13.3 µM
inactive: [6] | [7]

Nc1nc(Cl)nc2c1ncn2[C@H]1C[C@H](O)[C@@H](CO)O1
active: [1] 2.96 µM | [2] 18.7 µM | [6] 1.05 µM | [7] 0.418 µM
inactive: [4]

Cc1ccc(Nc2nccc(N(C)c3ccc4c(C)n(C)nc4c3)n2)cc1S(N)(=O)=O
inactive: [1] | [6]
active: [2] 8.41 µM and 16.6 µM | [7] 18.7 µM | [10] 12.3 µM and 15.3 µM

O=C1c2c(O)cc(O)cc2OC(c2ccc(O)c(O)c2)C1O (stereo unspecified)
inactive: [1] | [4]
active: [2] 4.69 µM | [5] 30.4 µM

CN(C)CCCC1(c2ccc(F)cc2)OCc2cc(C#N)ccc21 (stereo unspecified)
active: [1] 29.6 µM | [2] 11.8 µM | [6] 16.6 µM
inactive: [3] | [4] | [7] | [10]

Cc1nc(-c2ccc(OCC(C)C)c(C#N)c2)sc1C(=O)O
not listed: [2] | [10]
inactive: all other assays above

CC(=O)O[C@H]1C(=O)[C@@]2(C)C([C@H](OC(=O)c3ccccc3)[C@]3(O)C[C@H](OC(=O)[C@H](O)[C@@H](NC(=O)c4ccccc4)c4ccccc4)C(C)=C1C3(C)C)[C@]1(OC(C)=O)CO[C@@H]1C[C@@H]2O (stereo partly specified)
active: [1] 0.001 µM | [2] 0.001 µM | [7] 0.001 µM
inactive: [4] | [5]

O=C(CS(=O)Cc1ccco1)NCC=CCOc1cc(CN2CCCCC2)ccn1 (stereo unspecified)
not listed: [2] | [5] | [6]
inactive: all other assays above

O=C(O)CCNC(=O)c1ccc(N=Nc2ccc(O)c(C(=O)O)c2)cc1
not listed: [2] | [5]
inactive: all other assays above

O=c1ccc2ccc(O)c(O)c2o1
inactive: [8] | [4]
active: [1] 5.9 µM

O=C(NCC1CCCCN1)c1cc(OCC(F)(F)F)ccc1OCC(F)(F)F (stereo unspecified)
inactive: [4]

O=c1cc(N2CCOCC2)oc2c(-c3ccccc3)cccc12
active: [2] 9.35 µM | [6] 20.9 µM
inactive: [4] | [7]

CS(=O)(=O)OCCCCOS(C)(=O)=O
inactive: [1] | [4] | [5] | [6] | [7] | [10]
